Results on 92 compounds are retold here after ChEMBL document CHEMBL3988442, “University of Dundee, Small-Polar-MMV Screening Library” (2021).

SMILES strings stand for the structures. In all, about 69,000 compounds went through this assay and about 950 (1.4%) showed an effect of 50% or more. This excerpt belongs to a sample that is enriched for strong results.

The test system of this assay is Mycobacterium tuberculosis. The assay can be described thus: Cornell M. t heat shock assay. Also: in the data most compounds retested in dose-response had high values. On the set-up: dose or concentration left out as unconfirmed. Format: functional, organism-based.
As to `Cc1nc(-c2ccc(F)cc2)cc(C2CCNCC2)n1`, the “Percent Effect” value is -9.323%. For `COCCN1C(=O)[C@H]2CC[C@@H]1CN(C(=O)CCc1n[nH]c(C)c1C)C2`, the “Percent Effect” value is given as 8.165%. `O=C(O)C(F)(F)F.O=C(O)C(F)(F)F.O=C1[C@@H]2CCN(Cc3ccoc3)C[C@@H]2OCCN1Cc1cccnc1`: the “Percent Effect” value was found to be -189.5%.

As for `O=C(O)C(F)(F)F.O=C(O)C(F)(F)F.O=C1COC2(CCN(CC3CCOCC3)CC2)CN1Cc1ccccn1`, the “Percent Effect” value is reported as -24.93%.

For the compound `Cc1cccc(CN2C[C@@H]3OCCN(CC(=O)N(C)C)[C@@H]3C2)c1.O=C(O)C(F)(F)F`, the “Percent Effect” value worked out at 42.49%. Turning to `Cc1noc(C(C)Nc2ccc(N3CCOCC3)cc2C)n1` (configuration not stated), the “Percent Effect” value was 41.84%.

In the case of `CCC(=O)NCC(=O)NCC1CCN(c2cc(Cl)ccc2C)C1` (configuration not stated), the “Percent Effect” value is reported as -4.009%.

With `O=C(O)C(F)(F)F.O=C(c1ccco1)N1CC[C@@H]2CN(C3CCOCC3)CCO[C@@H]2C1`, the “Percent Effect” value was 13.99%. Consider `Cc1cc2nc(C(C)C)cc(NCCNc3ncccc3C)n2n1`, for which the “Percent Effect” value is reported as -16.57%. Take `CCc1cnc(N2CCC3(CC2)CN(c2cccnc2)C(=O)CO3)nc1.O=C(O)C(F)(F)F`: the “Percent Effect” value amounted to -15.98%. For the compound `Cn1cc(C[C@H]2[C@H](O)CCN2CC2CCOCC2)cn1.O=C(O)C(F)(F)F`, the “Percent Effect” value is 6.354%. As for `CC(=O)N1CCCC2(C1)CN(C(=O)c1ccncc1)CCO2` (configuration not stated), the “Percent Effect” value was -1.478%. For `CCOCC(=O)Nc1ccc(-n2ccc(C(N)=O)n2)cc1`, the “Percent Effect” value is reported as 15.42%.

Turning to `Cc1cc(CN2CC[C@H]3C[C@H](C(=O)N4CCC(C)CC4)O[C@H]3C2)no1.O=C(O)C(F)(F)F`, the “Percent Effect” value is given as -0.569%.

`CS(=O)(=O)NCc1cnc2n1CCN(Cc1ccccn1)CC2.O=C(O)C(F)(F)F`: the “Percent Effect” value is on record as -38.1%. For `CN(C)C(=O)c1nc2c(s1)CCCN2Cc1ccccc1`, the “Percent Effect” value is on record as 1.043%.

Take `Cc1cnc(NC(=O)c2cccc(CN(C)Cc3ncccc3C)c2)s1`: the “Percent Effect” value turned out to be 62.95%. As to `O=C(N[C@@H]1CN(Cc2ccccc2)C[C@@H]2CCCO[C@@H]21)C1CC1.O=C(O)C(F)(F)F`, the “Percent Effect” value is reported as -8.331%. `O=C(NCC1CCCCC1)N1C[C@H]2C[C@H](C(=O)N3CCCC3)[C@@H](C1)O2`: the “Percent Effect” value turned out to be -29.22%. The value for `CC(C)c1cc(CN2CCC(N)CC2)no1` was -1.347%; that for `COc1ccc(F)c(CN(CCCn2ccnc2)Cc2ccc(C)s2)c1.O=C(O)CC(O)(CC(=O)O)C(=O)O` was 102.4%.

Consider `CCc1ccc2c(C3CN(S(C)(=O)=O)C3)ncn2c1`, for which the “Percent Effect” value was -5.732%. Take `Cc1ccc(N2CCC3(CCN(C(=O)c4ccccn4)CC3)CC2)nn1.O=C(O)C(F)(F)F.O=C(O)C(F)(F)F`: the “Percent Effect” value amounted to -19.27%. The value for `O=C(O)C(F)(F)F.O=C(O)C(F)(F)F.O=C(O)C(F)(F)F.c1cc(CN2CCN3C[C@H](Oc4cncnc4)C[C@H]3C2)ccn1` was 11.96%; that for `Cc1ccc(CN2CCC(O)(Cn3nc(-c4cccs4)oc3=O)CC2)o1.O=C(O)CC(O)(CC(=O)O)C(=O)O` was 5.66%. As to `CC(C)Oc1cccc(CN2CCC(c3n[nH]c4ncccc34)CC2)c1`, the “Percent Effect” value is -24.22%. In the case of `CNc1oc(-c2ccc(OC)c(S(=O)(=O)N(C)C)c2)nc1C#N` it was 4.952%.

Regarding `Clc1ccc(C2(CNC3=NCCN3)CCCCC2)cc1.I`, the “Percent Effect” value is given as 77.48%.

`Cl.NC(=O)COc1ccc(CNCc2ccc(F)cc2)cc1`: the “Percent Effect” value is recorded as -18.87%.

`COc1ccc(-c2cc3nn(CC(N)=O)c(=O)n3c(C)n2)cc1`: the “Percent Effect” value was 28.25%. For the compound `CC(C)(C)C(=O)N1C[C@H](c2ccsc2)[C@H]2CN(C3CCCCC3)CC[C@H]21.Cl`, the “Percent Effect” value is given as 6.818%. The value for `O=C(O)C(F)(F)F.O=C(O)C(F)(F)F.O=C(O)C(F)(F)F.c1ccc(CN2CCCC3(CCN(Cc4cccs4)C3)C2)nc1` (configuration not stated) was 0.0284%. `OC(CN(Cc1ccccc1)Cc1ccncc1)c1cccs1` (configuration not stated): the “Percent Effect” value is reported as -1.892%.

With `CN(C)C(=O)CCCNc1ncc2c(n1)CCN2c1ccccc1`, the “Percent Effect” value is 14.48%. Regarding `O=c1oc2ccccc2n1CCCN1CCCC1c1ccc(O)cc1` (configuration not stated), the “Percent Effect” value was -35.87%. For the compound `CCOCC1CN(C(=O)c2cc(C)oc2C)Cc2c1cnn2C.O=C(O)C(F)(F)F` (configuration not stated), the “Percent Effect” value was 38.21%. Consider `Cc1cc(C)nc(N2CCCC(C(=O)Nc3n[nH]c(C(C)C)n3)C2)n1` (configuration not stated), for which the “Percent Effect” value was 13.11%. `CCCc1cc(=O)[nH]c(SCc2ccccn2)n1`: the “Percent Effect” value is 69.86%.

`Cc1cnccc1CN1CC[C@H](Oc2cccc(F)c2)[C@@](C)(O)C1`: the “Percent Effect” value came to 101.8%. For the compound `CCN1CCC2(CC1)CC(NCc1cccs1)c1ccccc1O2.O=C(O)C(F)(F)F.O=C(O)C(F)(F)F` (configuration not stated), the “Percent Effect” value is on record as -24.55%.

On to `CCc1n[nH]c(C(=O)NCCn2ccc(C)n2)c1C`, for which the “Percent Effect” value was -5.809%. With `COc1cc(Cl)cc(CN2CCCC(N3CCCC3)C2)c1OC` (configuration not stated), the “Percent Effect” value came out at 98.75%. `CCOC(=O)Cc1csc(NC(=O)c2cc(=O)c(OC)c[nH]2)n1`: the “Percent Effect” value is 26.29%. In the case of `CCOc1ccc2nc(CN3CCC(CN)C3)ccc2c1` (configuration not stated) it was 106.9%. On to `CCc1cc(NCCCNS(C)(=O)=O)nc(-c2ccncc2)n1`, for which the “Percent Effect” value is listed as -1.348%. Consider `CO[C@@H]1CN(c2ccccc2)S(=O)(=O)[C@@]12CCN(C(C)=O)C2`, for which the “Percent Effect” value is 16.02%. For the compound `CC(C)c1cc(NCC(O)c2ccccn2)n2nccc2n1` (configuration not stated), the “Percent Effect” value is listed as 105.1%. The value for `CC(C)Nc1cccc(CC2CCN(C)C2)n1.O=CO` (configuration not stated) was 4.45%; that for `C[C@H]1CN(C(=O)c2ccoc2)C[C@@]12CCN(CCN(C)C)C2=O.O=C(O)C(F)(F)F` was -17.94%; that for `Cc1cccc(CN2CCCC3(CCC(=O)N3CCN(C)C)CC2)n1.O=C(O)C(F)(F)F.O=C(O)C(F)(F)F` (configuration not stated) was -9.93%. `CC(=O)N1CCc2c(nc(N(C)C)nc2NCCc2cccs2)C1`: the “Percent Effect” value is on record as 53.71%. Regarding `CS(=O)(=O)NCc1cc(=O)n2c(n1)CN(CC1CC1)CCC2.O=C(O)C(F)(F)F`, the “Percent Effect” value is listed as 5.307%. Turning to `O=c1[nH]c(-c2ccccn2)nc2c1CCN(S(=O)(=O)N1CCCC1)C2`, the “Percent Effect” value is listed as 87.3%. `CCc1cnc(N2CCC3(CCN(Cc4cccc(C)c4)C3=O)C2)nc1` (configuration not stated): the “Percent Effect” value is given as -25.62%.

Consider `CC(=O)Nc1nc(CN2CCCC2Cn2cncn2)cs1` (configuration not stated), for which the “Percent Effect” value is given as -13%.

For the compound `Cc1cccnc1CN1CCOC(Cc2cccc3ccccc23)C1` (configuration not stated), the “Percent Effect” value came out at 106.2%. The value for `COc1ccccc1CN1CCCCC1c1n[nH]cc1-c1cc(C)no1.Cl` (configuration not stated) was 14.98%.

In the case of `OC(CN(Cc1ccccc1)Cc1ccccn1)c1cccs1` (configuration not stated), the “Percent Effect” value was 66.35%. For `CC(=O)Nc1ccc(OCc2noc(C(=O)N3CCCC3)n2)cc1`, the “Percent Effect” value is given as 4.312%. In the case of `CN1Cc2cnn(CC3CCCC3)c2C(COCC2CC2)C1.O=C(O)C(F)(F)F.O=C(O)C(F)(F)F` (configuration not stated), the “Percent Effect” value is on record as -36.29%. The value for `CCN(CCn1c(=O)oc2ccccc21)CC1CCOCC1` was 86.99%; that for `CN(C)[C@H]1CCN(c2ccnc(C(=O)NCc3ccco3)c2)C1` was 19.62%; that for `c1cnc(N2CCC(c3n[nH]c4ncccc34)C2)nc1` (configuration not stated) was -8.956%.

Take `CCN(CC)S(=O)(=O)N1CCCC1c1cccc(Nc2ncc(C)s2)n1` (configuration not stated): the “Percent Effect” value turned out to be 70.89%. In the case of `CN(Cc1ccco1)[C@@H]1CN(Cc2ccco2)[C@@H]2CCCO[C@H]12.O=C(O)C(F)(F)F.O=C(O)C(F)(F)F`, the “Percent Effect” value was determined as 13.61%. Take `CCCC(=O)N(CCCN1CCOCC1)c1nc2c(C)c(C)ccc2s1.Cl`: the “Percent Effect” value stood at 46.86%.

For `Clc1cc(CN2CCCC(Cn3cncn3)C2)c2ncccc2c1` (configuration not stated), the “Percent Effect” value turned out to be -4.966%. Consider `CCn1cncc1CN1CCN(CC2(c3ccc(C)cc3)CC2)CC1.Cl`, for which the “Percent Effect” value was -24.04%. `O=C(O)C(F)(F)F.O=C(c1ccco1)N1CCCC12CCN(c1ncccn1)CC2`: the “Percent Effect” value is listed as -4.902%. Consider `COCC(=O)N1CC[C@H]2C[C@H](C)O[C@@H]2C1`, for which the “Percent Effect” value was 3.806%. Consider `O=C(NCc1ccccn1)[C@@H]1COC[C@H]2CN(C3CCOCC3)C[C@H]21.O=C(O)C(F)(F)F.O=C(O)C(F)(F)F`, for which the “Percent Effect” value was found to be 0.9957%. In the case of `N#Cc1cccc(CN2CC[C@@H]3[C@@H]2CC(=O)N3Cc2ccncc2)c1.O=C(O)C(F)(F)F.O=C(O)C(F)(F)F` it was 1.363%; in that of `COCCN1CCC2(CCCN(c3ncccn3)C2)C1.O=C(O)C(F)(F)F` (configuration not stated), -80.98%; in that of `CC(=O)N1CCCC(c2cccc(-n3ccnc3)n2)C1` (configuration not stated), -20.38%. With `O=C(NC[C@H]1CC[C@H](c2ccnc3ncnn32)CC1)C1CC1`, the “Percent Effect” value is 14.38%. Turning to `O=C(O)C(F)(F)F.O=C(O)C(F)(F)F.O=C(O)C(F)(F)F.c1ccc(CN2CC[C@@H]3O[C@H](COCc4ccncc4)CC[C@@H]32)nc1`, the “Percent Effect” value is 5.621%. `Cc1c[nH]c(C(=O)N2C[C@H]3CC[C@@H]2CN(Cc2cscn2)C3)n1`: the “Percent Effect” value is 2.551%. The value for `O=C(O)C(F)(F)F.O=C(O)C(F)(F)F.O=C(O)C(F)(F)F.c1cncc(CN2CC[C@@H]3O[C@H](COCCN4CCCC4)CC[C@@H]32)c1` was -18.74%; that for `Cc1ccc(CN(CCCn2ccnc2)Cc2c[nH]nc2C(C)(C)C)s1.O=C(O)CC(O)(CC(=O)O)C(=O)O` was 9.157%. In the case of `OCc1ccc(CN(CCCn2ccnc2)Cc2cccnc2)o1` it was 13%. On to `CC(C)Cc1cc(NC(=O)c2ccncc2)n(C)n1`, for which the “Percent Effect” value was 18.34%.

Take `CCC1=N[C@@]2(CC[C@@H]3CN(Cc4cccc(Cl)c4)C[C@@H]32)C(=O)N1C.O=C(O)C(F)(F)F`: the “Percent Effect” value is listed as 32.88%. In the case of `COc1ncc(-c2cc(NCCN(C)C)nc3[nH]ccc23)c(OC)n1`, the “Percent Effect” value is listed as -24.47%. Consider `Cc1cc(N2CCC(CO)(CC3CCCCO3)CC2)nc2ccccc12` (configuration not stated), for which the “Percent Effect” value was 3.069%. On to `CN(CCO)C[C@@H]1CN(C2CCN(c3ccccc3Cl)CC2)C[C@@H]1CO`, for which the “Percent Effect” value came out at 81.68%.

Turning to `Cc1cccn2cc(CN3CCCC(O)C3)nc12` (configuration not stated), the “Percent Effect” value is recorded as -6.265%. The value for `COCCNC(=O)C(C)N1CCN(C)CC1.O=C(O)C(=O)O` (configuration not stated) was 1.358%. Regarding `CCn1nc(C)cc1C(=O)N1C[C@H]2CCC[C@@]2(COc2ccccn2)C1.O=C(O)C(F)(F)F`, the “Percent Effect” value is recorded as -22.73%. Take `COC1COC2(CCN(Cc3ccc(Cl)cc3)CC2)C1.O=C(O)C(F)(F)F` (configuration not stated): the “Percent Effect” value is recorded as -23.85%. For `Cn1cc(C[C@H]2[C@H](O)CCN2CC2CC2)cn1.O=C(O)C(F)(F)F`, the “Percent Effect” value was 6.686%. For the compound `CC(C)c1noc(CS(=O)(=O)CC(=O)NCCOc2ccccc2)n1`, the “Percent Effect” value was 41.58%. As to `Cc1nc(C)n(CC2CCCN2Cc2nc(C)c3ccccc3n2)n1` (configuration not stated), the “Percent Effect” value is -0.1749%.
